# Results filed as inconclusive are left out. Active and inactive are the calls of the source. The call rests on the fitted dose curve; in most records, active means well fitted inhibition curve with a large enough effect; inconclusive means small, poorly fitted or top-dose-only effect; inactive means flat fitted curve, though single readings scatter.
# Experiment: Drug repurposing screens with cells derived from glioblastoma tumor samples (AID 1345199); further: nearly all actives have a fitted effect of over 40% in size
# Settings: GBM patient neurospheres viability, ATP luminescence, 48 h; tumour line A
# Method in brief: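 Primary testing used CD133+ neurospheres from four GBM patients, seven concentrations, 48 h exposure and ATP-based viability; confirmation added three slower-growing patient lines.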
# Potency means the concentration at half of the fitted maximal effect.
row,SMILES,Potency
1,CN1CCC(CN2c3ccccc3Sc3ccccc32)C1 (centres undefined),7.08 µM (active)
2,CC1=C(/C=C/C(C)=C/C=C/C(C)=C/CO)C(C)(C)CCC1,31.6 µM (active)
3,CC(C)N=c1cc2n(-c3ccc(Cl)cc3)c3ccccc3nc-2cc1Nc1ccc(Cl)cc1,5.01 µM (active)
4,COc1ccc(C[C@@H](C)NC[C@H](O)c2ccc(O)c(NC=O)c2)cc1,12.6 µM (active)
5,CN(C)CCCN1c2ccccc2C(C)(C)c2ccccc21,14.1 µM (active)
6,Cc1ccccc1OCC(O)CNCCOc1ccc(C(N)=O)cc1 (centres undefined),17.8 µM (active)
7,COCC(=O)Nc1cc(Sc2ccccc2)ccc1N=C(NC(=O)OC)NC(=O)OC,6.31 µM (active)
8,C=C(NC(=O)C(=C)NC(=O)c1csc(C2=N[C@@H]3c4csc(n4)[C@H]4NC(=O)c5csc(n5)[C@H]([C@](C)(O)[C@@H](C)O)NC(=O)[C@H]5CSC(=N5)C(=CC)NC(=O)C([C@@H](C)O)NC(=O)c5csc(n5)[C@]3(CC2)NC(=O)[C@H](C)NC(=O)C(=C)NC(=O)[C@H](C)NC(=O)C([C@@H](C)CC)NC2C=Cc3c([C@H](C)O)cc(nc3C2O)C(=O)O[C@@H]4C)n1)C(N)=O (some centres undefined),11.2 µM (active)
9,CC(=O)N[C@@H](CC(=O)N[C@@H](CCC(=O)O)C(=O)O)C(=O)O,22.4 µM (active)
10,CO[C@H]1C=CO[C@@]2(C)Oc3c(C)c(O)c4c(O)c(c5c(c4c3C2=O)=NC2(CCN(CC(C)C)CC2)N=5)NC(=O)/C(C)=C\C=C/[C@H](C)[C@H](O)[C@@H](C)[C@@H](O)[C@@H](C)[C@H](OC(C)=O)[C@@H]1C,10 µM (active)
11,CCc1ccc2c(c1)N(CC(C)CN(C)C)c1ccccc1S2 (centres undefined),4.47 µM (active)

# Same assay, conditions: GBM patient neurospheres viability, ATP luminescence, 48 h; tumour line B
row,SMILES,Potency
1,CN1CCC(CN2c3ccccc3Sc3ccccc32)C1 (centres undefined),35.5 µM (active)
2,C=C(NC(=O)C(=C)NC(=O)c1csc(C2=N[C@@H]3c4csc(n4)[C@H]4NC(=O)c5csc(n5)[C@H]([C@](C)(O)[C@@H](C)O)NC(=O)[C@H]5CSC(=N5)C(=CC)NC(=O)C([C@@H](C)O)NC(=O)c5csc(n5)[C@]3(CC2)NC(=O)[C@H](C)NC(=O)C(=C)NC(=O)[C@H](C)NC(=O)C([C@@H](C)CC)NC2C=Cc3c([C@H](C)O)cc(nc3C2O)C(=O)O[C@@H]4C)n1)C(N)=O (some centres undefined),14.1 µM (active)
3,CCc1ccc2c(c1)N(CC(C)CN(C)C)c1ccccc1S2 (centres undefined),25.1 µM (active)
